Assay [1] is described as follows: qHTS assay to identify small molecule antagonists of the retinoid acid receptor (RAR) signaling pathway - cell viability counter screen (AID 1159551). Further: nearly all actives have a fitted effect of over 35% in size. The method, boiled down:
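Luminescent ATP quantitation (CellTiter-Glo) gave cell viability in C3RL4 cells exposed to test chemicals for 6 h at 37 C alongside 1 uM final retinol.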

Assay [2] is described as follows: qHTS assay to identify small molecule agonists of the retinoic acid receptor (RAR) signaling pathway (AID 1159553). The method in brief:
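Luminescence from a RARE-driven luciferase reporter in C3RL4 cells served as the read-out, measured after 30 min with detection reagent at room temperature. Compounds in DMSO were applied for 6 hr at 37 C following overnight seeding.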

The target of assay [3] is Luciferin 4-monooxygenase (Photinus pyralis) (UniProt P08659). Description: qHTS assay to identify small molecule inhibitors of firefly luciferase (AID 1224835). Further: nearly all actives have a fitted effect of over 25% in size. Further: potency means the concentration at half of the fitted maximal effect. The method in brief: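 Quantitative HTS format; KM concentrations of both substrates. Purified P. pyralis FLuc activity quantified from luminescence images.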
Sequence of Luciferin 4-monooxygenase (Photinus pyralis) (P08659 whole entry, looked up): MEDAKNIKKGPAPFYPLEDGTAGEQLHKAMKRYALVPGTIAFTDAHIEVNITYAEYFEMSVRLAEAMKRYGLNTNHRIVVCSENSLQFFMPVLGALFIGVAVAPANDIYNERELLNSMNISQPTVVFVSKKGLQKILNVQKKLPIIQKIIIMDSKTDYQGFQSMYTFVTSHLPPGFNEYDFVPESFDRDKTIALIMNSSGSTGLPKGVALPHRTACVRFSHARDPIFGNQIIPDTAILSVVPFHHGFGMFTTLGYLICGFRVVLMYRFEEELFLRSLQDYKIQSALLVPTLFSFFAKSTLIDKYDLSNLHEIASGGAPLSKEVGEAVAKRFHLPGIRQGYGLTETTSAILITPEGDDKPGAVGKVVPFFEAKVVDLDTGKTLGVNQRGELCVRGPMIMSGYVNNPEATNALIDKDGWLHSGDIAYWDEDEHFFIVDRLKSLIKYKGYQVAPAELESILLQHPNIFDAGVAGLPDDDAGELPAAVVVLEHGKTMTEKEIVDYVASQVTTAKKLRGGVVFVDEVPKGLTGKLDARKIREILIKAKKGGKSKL
The nature of assay [4]: qHTS assay to identify small molecule agonists of the constitutive androstane receptor (CAR) signaling pathway - cell viability counter screen (AID 1224836). Further: nearly all actives have a fitted effect of over 45% in size. Further: potency means the concentration at half of the fitted maximal effect. The method in brief: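 Double-stable HepG2 hepatoma cells (hCAR plus CYP2B6-2.2kb) are treated for 23 h at 37 C with test compounds in 15-point concentration series. PK11195 at 0.75 uM final is co-added. Cell viability is quantified by CellTiter-Fluor.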

Assay [5] in a line: qHTS assay to identify small molecule antagonists of the constitutive androstane receptor (CAR) signaling pathway - cell viability counter screen (AID 1224837). Further: nearly all actives have a fitted effect of over 45% in size. Further: potency means the concentration at half of the fitted maximal effect. The method, boiled down:
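HepG2-CYP2B6-hCAR cells, 2500/well, 4 hr pre-incubation; compound titration, 15 conc.; CITCO 50 nM final; 23 hr, 37 C/5% CO2; CellTiter-Fluor, fluorescence intensity.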

For assay [6], the target named is Nuclear receptor subfamily 1 group I member 3 (Homo sapiens) (UniProt Q14994). Description: qHTS assay to identify small molecule antagonists of the constitutive androstane receptor (CAR) signaling pathway (AID 1224838).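 Further: HepG2 cells stably expressing hCAR with CYP2B6 luciferase reporter stimulated by CITCO; nearly all actives have a fitted effect of over 40% in size.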 Further: potency means the concentration at half of the fitted maximal effect. The method, boiled down: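 HepG2-CYP2B6-hCAR cells; 4 h pre-incubation; cpd (15 conc) + CITCO 50 nM final; 24 h, 37 C/5% CO2; ONE-Glo, luminescence.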
Sequence of Nuclear receptor subfamily 1 group I member 3 (Homo sapiens) (Q14994 whole entry, looked up): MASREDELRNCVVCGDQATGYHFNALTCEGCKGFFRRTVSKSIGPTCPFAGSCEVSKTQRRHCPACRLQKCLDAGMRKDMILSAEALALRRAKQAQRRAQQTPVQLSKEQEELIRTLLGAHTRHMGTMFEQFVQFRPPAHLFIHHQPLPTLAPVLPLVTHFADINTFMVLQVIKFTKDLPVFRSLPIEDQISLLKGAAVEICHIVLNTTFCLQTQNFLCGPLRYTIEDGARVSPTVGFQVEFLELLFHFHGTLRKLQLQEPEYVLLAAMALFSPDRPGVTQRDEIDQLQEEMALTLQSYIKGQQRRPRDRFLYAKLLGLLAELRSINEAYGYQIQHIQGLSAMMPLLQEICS

Assay [7] can be described thus: qHTS assay to identify small molecule antagonists of the estrogen related receptor signaling pathway with the pleiotropic PPARgamma coactivator (PGC) from Tox21 10K library - cell viability counter screen (AID 1224840; active means well fitted cell-killing curve with a large enough effect in the repeat runs, not every such curve was filed as active; further: nearly all actives have a fitted effect of over 40% in size). The method, boiled down:
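PGC/ERR cells, 2,000/well; 6 h pre-incubation 37 C/5% CO2; cpd in DMSO via pin tool; 17.5 h 37 C; CellTiter-Fluor, 30 min; fluorescence.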

Assay [8] concerns the target Thyrotropin receptor (Homo sapiens) (UniProt P16473). Nature of the assay: qHTS assay to identify small molecule agonists of the thyroid stimulating hormone receptor (TSHR) signaling pathway (AID 1224843; calls by dose curve; further: nearly all actives have a fitted effect of over 45% in size). The method in brief: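 Cell line HEK293 with TSHR; density 800/well. Exposure 30 min RT. Readout HTRF cAMP (cAMP-d2/anti-cAMP-cryptate), 1 h RT before reading.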
Assay [9] is described as follows: qHTS assay to identify small molecule agonists of the hypoxia (HIF-1) signaling pathway - cell viability counter screen (AID 1224844; calls by dose curve; further: nearly all actives have a fitted effect of over 50% in size; further: potency means the concentration at half of the fitted maximal effect). The method, boiled down:
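ME-180 HRE-bla cells, 2,000/well, 0.5% dialyzed FBS; 5 hr settle, 17 hr compound at 37C/5% CO2; CCF4-AM reporter read first, then CellTiter-Glo luminescence after 30 min RT.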

Assay [10] is described as follows: qHTS assay to identify small molecule antagonists of the estrogen related receptor (ERR) signaling pathway from Tox21 library - cell viability counter screen (AID 1224834). Further: nearly all actives have a fitted effect of over 30% in size. Further: potency means the concentration at half of the fitted maximal effect. The method in brief: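 Fluorescence from CellTiter-Fluor gives the viability read-out, taken 30 min after reagent addition. Before that, ERR cells seeded 6 h earlier were incubated with compounds for 17.5 h at 37 C.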

For assay [11], the target named is Nuclear receptor subfamily 1 group I member 3 (Homo sapiens) (UniProt Q14994). Description: qHTS assay to identify small molecule agonists of the constitutive androstane receptor (CAR) signaling pathway (AID 1224839).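 Further: HepG2 cells stably carrying human CAR and a CYP2B6 luciferase reporter; series mostly up to about 92 µM; nearly all actives have a fitted effect of over 15% in size.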 The method, boiled down: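 Readout: firefly luciferase luminescence via ONE-Glo. System: HepG2 double-stable for hCAR and CYP2B6-2.2kb. Conditions: 15-point compound titration, PK11195 at 0.75 uM final, 24 h incubation.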

The nature of assay [12]: qHTS assay to identify small molecule agonists of the estrogen related receptor signaling pathway with the pleiotropic PPARgamma coactivator (PGC) from Tox21 10K library (AID 1224842). Further: nearly all actives have a fitted effect of over 15% in size. The method, boiled down:
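PGC/ERR reporter cells (NTP line) were seeded 2,000 per well, rested 6 h at 37 C/5% CO2, then pin-dosed with compounds in DMSO for 18 h at 37 C; luciferase read by One-Glo luminescence after 30 min at room temperature.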

A short description of assay [13]: qHTS assay to identify small molecule antagonists of the estrogen related receptor (ERR) signaling pathway - cell viability counter screen (AID 1224818). Further: series mostly up to about 46 µM. The method, boiled down: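 Multiplexed counter screen to separate cytotoxic compounds from true ERR modulators. ERR cells received DMSO-dissolved compounds after a 6 h pre-incubation, were exposed 17.5 h at 37 C, then assayed with CellTiter-Fluor fluorescence.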

A short description of assay [14]: qHTS assay to identify small molecule antagonists of the estrogen related receptor (ERR) signaling pathway (AID 1224819;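 further: luminescence from an ERR-driven luciferase reporter measured with One-Glo reagent; series mostly up to about 46 µM; nearly all actives have a fitted effect of over 50% in size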). The method, boiled down:
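Seed ERR cells 2,000/well; rest 6 h at 37 C/5% CO2; pin compounds in DMSO; incubate 18 h at 37 C; add One-Glo; wait 30 min at room temperature; measure luminescence.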

A short description of assay [15]: qHTS assay to identify small molecule agonists of the estrogen related receptor (ERR) signaling pathway (AID 1224820). The method in brief:
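Cells: ERR line from NTP, 2,000/well. Pre-incubation 6 h, 37 C/5% CO2. Compound (DMSO) pin transfer, 18 h 37 C. One-Glo, 30 min RT, luminescence.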

Assay [16] deals with estrogen-related receptor alpha (ERRalpha) with PGC-1alpha coactivator, human. Nature of the assay: qHTS assay to identify small molecule antagonists of the estrogen related receptor signaling pathway with the pleiotropic PPARgamma coactivator (PGC) (AID 1224821; calls by dose curve; further: nearly all actives have a fitted effect of over 50% in size; further: potency means the concentration at half of the fitted maximal effect). The method, boiled down: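 Luminescent read-out (One-Glo, 30 min at room temperature) following 18 h treatment of PGC/ERR cells at 37 C with compounds delivered in DMSO. Cells had settled 6 h at 37 C/5% CO2 before dosing.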

A short description of assay [17]: qHTS assay to identify small molecule antagonists of the estrogen related receptor signaling pathway with the pleiotropic PPARgamma coactivator (PGC) cell viability counter screen (AID 1224822; further: series mostly up to about 46 µM). The method in brief: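 Cells: PGC/ERR, 2,000/well, 1536-well format. Pre-incubation 6 h, 37 C/5% CO2. Compound exposure 17.5 h, 37 C. Detection: CellTiter-Fluor, 30 min, fluorescence.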

Assay [18] is described as follows: qHTS assay to identify small molecule agonists of the estrogen related receptor signaling pathway with the pleiotropic PPARgamma coactivator (PGC) (AID 1224823). The method, boiled down: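 Steps: plate PGC/ERR cells at 2,000 cells/well; incubate 6 h, 37 C/5% CO2; pin-transfer compounds (DMSO); incubate 18 h, 37 C; add One-Glo; 30 min RT; read luminescence.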
Assay [19] can be described thus: qHTS assay to identify small molecule antagonists of the estrogen related receptor signaling pathway with the pleiotropic PPARgamma coactivator (PGC) from Tox21 10K library (AID 1224841; call rule not given here; further: series mostly up to about 92 µM; actives are mostly falling curves and most rising ones were filed inactive; nearly all actives have a fitted effect of over 50% in size). The method, boiled down: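 PGC/ERR cell line, 2,000 cells/well; 6 h pre-incubation 37 C/5% CO2; compounds (DMSO) pinned in; 18 h, 37 C; One-Glo, 30 min RT; luminescence.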

Results filed as inconclusive are left out. Values without a mark were called inactive. Active and inactive are the calls of the source. Unless noted, the call rests on the fitted dose curve; in most records, active means well fitted curve in the direction sought with a large enough effect in the repeat runs; inconclusive means weak or mixed curves; inactive means no such curve, though single readings can be large; an effect the other way counts as inactive or inconclusive.

The values that follow come from PubChem BioAssay (Tox21).

Sequence of Thyrotropin receptor (Homo sapiens) (P16473 whole entry, looked up): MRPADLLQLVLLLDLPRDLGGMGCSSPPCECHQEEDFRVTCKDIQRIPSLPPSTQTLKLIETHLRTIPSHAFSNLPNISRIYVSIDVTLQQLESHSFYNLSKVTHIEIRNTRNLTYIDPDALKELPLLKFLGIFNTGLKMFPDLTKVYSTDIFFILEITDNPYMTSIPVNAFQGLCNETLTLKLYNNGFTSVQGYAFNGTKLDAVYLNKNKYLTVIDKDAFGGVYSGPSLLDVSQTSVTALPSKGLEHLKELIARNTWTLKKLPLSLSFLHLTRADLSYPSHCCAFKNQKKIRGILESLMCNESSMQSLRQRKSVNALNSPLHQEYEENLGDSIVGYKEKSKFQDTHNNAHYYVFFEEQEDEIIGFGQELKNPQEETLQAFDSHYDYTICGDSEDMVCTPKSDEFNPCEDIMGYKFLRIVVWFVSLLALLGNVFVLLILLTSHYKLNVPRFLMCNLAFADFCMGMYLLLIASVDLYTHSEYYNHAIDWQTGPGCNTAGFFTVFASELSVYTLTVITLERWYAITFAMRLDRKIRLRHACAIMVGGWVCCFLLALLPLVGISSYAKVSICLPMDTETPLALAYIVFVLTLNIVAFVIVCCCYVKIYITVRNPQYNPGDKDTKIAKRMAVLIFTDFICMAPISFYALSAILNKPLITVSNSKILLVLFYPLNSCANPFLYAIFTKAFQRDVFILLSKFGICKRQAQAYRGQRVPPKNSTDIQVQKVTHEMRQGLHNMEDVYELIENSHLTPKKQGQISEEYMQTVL

As to `NC(=O)CC[C@@H]1NC(=O)[C@H](Cc2ccccc2)NC(=O)[C@H](Cc2ccc(O)cc2)NC(=O)CCSSC[C@@H](C(=O)N2CCC[C@H]2C(=O)N[C@@H](CCCN=C(N)N)C(=O)NCC(N)=O)NC(=O)[C@H](CC(N)=O)NC1=O`, the Potency result in assay [1], in [2], in assay [3], in [4], in assay [5] and in assay [6] was “inactive” throughout. The Potency entry in assay [7], in [8] and in assay [9] was “inactive” each time.
With `Cc1ccc(O)c(C(C)(C)C)c1`, the Potency entry in [1], in assay [10], in assay [3], in assay [4], in [5] and in assay [6] was “inactive” in each case. In addition, the Potency result in assay [11], in [7], in [8] and in [9] was “inactive” in each case.
For `CC(C)CCCCCCCCCCCCCCC(=O)O`, the Potency result in assay [1], in assay [2], in [10], in [4], in [5] and in assay [11] was “inactive” throughout. Moreover, in assay [7], the Potency result is “inactive”. The figures for the Potency in assay [3] and in assay [9] were 35.6 µM (active) and 17.4 µM (active), respectively.
On to `C[C@]12CCC(=O)C=C1CC[C@@H]1[C@@H]2[C@@H](O)C[C@@]2(C)[C@H]1CC[C@]2(O)C(=O)COC(=O)CCC(=O)O`, for which the Potency entry in [1], in assay [10], in assay [3], in assay [4], in assay [5] and in [7] was “inactive” each time. Also, the Potency result in assay [8] and in assay [9] was “inactive” in each case.
Turning to `Cc1onc(-c2c(Cl)cccc2Cl)c1C(=O)N[C@@H]1C(=O)N2[C@@H]1SC(C)(C)[C@@H]2C(=O)O`, the Potency result in [1], in [2], in assay [10], in assay [4], in [5] and in assay [6] was “inactive” each time. For the same molecule, the Potency result in assay [11], in [7], in assay [12], in assay [8] and in assay [9] was “inactive” in each case.
Consider `CCCCC(CC)COC(=O)c1ccccc1C(=O)O` (stereo not given), for which the Potency result in assay [1], in [13], in [14], in assay [16], in [17] and in assay [10] was “inactive” each time. Besides, the Potency entry in assay [3], in assay [4], in [5], in [11], in [7] and in assay [12] was “inactive” in each case. The call in assay [15] and in [18] was inactive.
For the molecule `CC1(C)CCC(C)(C)c2cc(C(=O)Nc3ccc(C(=O)O)cc3)ccc21`, the Potency entry in assay [1], in [10], in assay [4], in assay [5], in assay [6] and in assay [11] was “inactive” each time. Besides, the Potency entry in assay [7], in assay [19], in [12], in assay [8] and in assay [9] was “inactive” each time. Further, the Potency in [3] is 79.6 µM (active).
In the case of `CCN(CC)CCCC(C)Nc1c2ccc(Cl)cc2nc2ccc(OC)cc12` (stereo not given), the Potency result in assay [1], in assay [13], in assay [3] and in assay [4] was “inactive” each time. For the same molecule, the call in assay [15] and in assay [18] was inactive. Moreover, the Potency in [16] is 16.8 µM (active); in assay [9], 16.9 µM (active).
In the case of `CCC1=C[C@@H]2CN(C1)Cc1c([nH]c3ccccc13)[C@@](C(=O)OC)(c1cc3c(cc1OC)N(C)[C@H]1[C@@](O)(C(=O)OC)[C@H](OC(C)=O)[C@]4(CC)C=CCN5CC[C@]31[C@@H]54)C2`, the Potency entry in [1], in assay [3], in assay [11], in assay [19] and in [12] was “inactive” in each case. Moreover, the Potency was 0.0188 µM (active) in assay [10], 4.22 µM (active) in assay [4], 2.37 µM (active) in assay [5] and 0.106 µM (active) in assay [6].
